From PubChem BioAssay (NCI) come the findings set out here.

What all share (test): NCI-60 one-dose screen, 48 h (100 = growth as untreated, 0 = no growth, -100 = all killed)
Holding throughout (details): 10 µM unless noted

Experiment [1] concerns DU-145 prostate.
Experiment [2] has as its system K-562 leukemia.
Experiment [3] deals with MALME-3M melanoma.
Experiment [4] relates to MDA-MB-231 breast.
In experiment [5] the test system is RXF 393 renal.
Experiment [6] relates to SF-268 CNS.
Experiment [7] concerns SF-295 CNS.
In experiment [8] the test system is SF-539 CNS.
The subject of experiment [9] is UACC-257 melanoma.
In experiment [10] the test system is M14 melanoma.
The subject of experiment [11] is HCT-15 colon.
Experiment [12] deals with SNB-75 CNS.
Experiment [13] deals with SNB-19 CNS.
The test system of experiment [14] is U251 CNS.
Experiment [15] concerns PC-3 prostate.
Experiment [16] relates to SK-MEL-5 melanoma.
Experiment [17] concerns UACC-62 melanoma.
Experiment [18] has as its system LOX IMVI melanoma.
Experiment [19] relates to SK-MEL-28 melanoma.

This is part of a sample that, as a whole, favours compounds with a hit. Of some 83,000 tested, about 20% had one in any assay.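 For each line, cells grew in 96-well plates with the test compound present at a single concentration for 48 hours.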 Values without a mark were called inactive. Calls of active or inactive are those of the source. How the source made its calls: active means growth percent below 10; inactive means the rest.

Consider `CN1CCN(c2ccc3nc4c(nc3c2C(F)(F)F)C(=O)c2ncccc2C4=O)CC1`, for which the growth in [1] was -85.7% (active); in [2], -6.72% (active); in experiment [3], -99.2% (active); in experiment [4], -5.99% (active); in experiment [5], 38.4%; in experiment [6], 1.96% (active). Further, the growth in experiment [7] is -61.6% (active); in experiment [8] it was -52.4% (active); in experiment [9], -82.3% (active); in [10] it was -89.6% (active); in experiment [11], -47.5% (active); in experiment [12], 5.3% (active). Further, the growth is 17.9% in [13]; 0.911% (active) in [14]; 8.01% (active) in [15]; -99.7% (active) in experiment [16]; -82.5% (active) in experiment [17]; -50.1% (active) in [18]. Further, the growth in experiment [19] was 5.49% (active).
For `O=C1/C=C/[C@@H](O)[C@@H]2C[C@@H](O)C[C@H]2/C=C/CCC[C@H](CCO)O1`, the growth in experiment [1] was 16.6%; in experiment [2], 17.7%; in [3] it was -11.4% (active); in [4] it was -83.1% (active); in experiment [5] it was -7.43% (active); in experiment [6], 12.4%. The growth in experiment [7] is 12.1%; in experiment [8] it was 31.7%; in [9], 27%; in [10] it was 12.3%; in [11], 10%; in experiment [12] it was 33.1%. For the same molecule, the growth is 31.4% in experiment [13]; 20.7% in experiment [14]; 19.6% in [15]; -94.6% (active) in experiment [16]; 25.3% in experiment [17]; -61.4% (active) in [18]. Besides, the growth in experiment [19] is -3.47% (active).
For `COc1ccc(/C=C/C(c2cc(OC)c(OC)c(OC)c2)n2cncn2)cc1` (stereo not given), the growth in [1] is 61.2%; in experiment [2], 17.7%; in experiment [3], 61.3%; in [4], 50.1%; in [5], 46.5%; in [6] it was 57.1%. Besides, the growth in experiment [7] is 22.5%; in experiment [8] it was 56.5%; in experiment [9], 46.4%; in experiment [10], 17.9%; in [11], 31.1%; in experiment [12], 51.3%. Moreover, the growth was 31.8% in [14]; 31.2% in experiment [15]; 33% in experiment [16]; 33.8% in [17]; 50% in experiment [18]; 62.6% in experiment [19].
For `Cc1ccc2c(-c3nnc(N)s3)cc(=O)oc2c1C`, the growth in experiment [1] was 116%; in experiment [2] it was 87.3%; in experiment [3], 104%; in experiment [4], 96.5%; in experiment [5], 106%; in experiment [6], 102%. Also, the growth is 97.4% in experiment [7]; 102% in experiment [8]; 106% in experiment [9]; 101% in experiment [10]; 96.9% in experiment [11]; 92.6% in experiment [12]. For the same molecule, the growth was 104% in [13]; 99.7% in [14]; 97.1% in experiment [15]; 101% in experiment [16]; 94.8% in experiment [17]; 101% in experiment [18]. The growth in [19] is 102%.
On to `O=C(O)[C@@H](Cc1ccc2ccccc2c1)NC(=O)n1c2ccccc2c2ccccc21`, for which the growth in [1] was 19.4%; in experiment [2], 11.6%; in experiment [3], 22%; in experiment [4], 15.6%; in experiment [5], 14.6%; in experiment [6], 42.5%. The growth in [7] was 11.6%; in experiment [8] it was 1.16% (active); in experiment [9], 57.7%; in experiment [10], 4.26% (active); in [11] it was 21.1%; in experiment [12], 20.1%. Also, the growth was 25.4% in experiment [13]; 14.8% in [14]; 26.7% in experiment [15]; 3.91% (active) in experiment [16]; 18.3% in [17]; 35.9% in experiment [18]. For the same molecule, the growth in experiment [19] was 63.3%.
For `CO[C@H]1CC(=O)n2c3ccccc3c3c4c(c5c6ccccc6n1c5c32)C(=O)NC4=O`, the growth was 42.3% in experiment [1]; 76.3% in [2]; 50.2% in experiment [3]; 71.4% in experiment [4]; 62.4% in experiment [5]; 68.9% in experiment [6]. In addition, the growth in experiment [7] is 11.3%; in experiment [8] it was 57%; in [9], 73.5%; in experiment [10], 62.2%; in experiment [11], 62.4%; in experiment [12], 4.5% (active). In addition, the growth in experiment [13] was 98.4%; in [14], 46.8%; in experiment [15] it was 54.6%; in experiment [16], 60.7%; in [17], 44.9%; in [18] it was 63.8%. For the same molecule, the growth in [19] is 39.9%.
For `CCN(CC)c1ccc(/C=N/NC(=O)Cc2ccc(Nc3ccnc(C(F)(F)F)c3)cc2)c(O)c1`, the growth is 18.3% in experiment [1]; 23.1% in [2]; 15.5% in experiment [3]; 43% in experiment [4]; 45.8% in experiment [5]; 18% in [6]. Besides, the growth in experiment [7] was 17.9%; in [8], 17.1%; in [9] it was 37.4%; in experiment [10], -18.3% (active); in experiment [11], 33.2%; in [13], 30.9%. Besides, the growth in [14] is 25.7%; in experiment [15], 53.3%; in experiment [16], 27.1%; in [17] it was 20.6%; in experiment [18] it was 6.64% (active); in experiment [19], 31.7%.
As for `O=C1/C(=C/c2ccccc2F)CN(C(=O)C(Cl)Cl)C/C1=C\c1ccccc1F`, the growth was -63.4% (active) in [1]; -2.29% (active) in [2]; -47% (active) in [3]; -49.1% (active) in experiment [4]; -76.3% (active) in experiment [5]; -0.301% (active) in [6]. For the same molecule, the growth is -46.2% (active) in experiment [7]; -85.9% (active) in [8]; -17.5% (active) in experiment [9]; -43.7% (active) in experiment [10]; -66.5% (active) in experiment [11]; -18.4% (active) in experiment [12]. Also, the growth is -84.1% (active) in experiment [13]; -85.1% (active) in experiment [14]; -41.3% (active) in [15]; -77% (active) in experiment [16]; -59% (active) in experiment [17]; -86.4% (active) in experiment [18]. The growth in experiment [19] was -58.9% (active).
